Data published in the supplement of paper PMC10849652.
Of roughly 7,900 targets only a part is listed; those with a hit were picked by preference. About 0.6% of all pairs of compound and target were hits.

Compound: O=C1NC(=O)C(c2cnc3ccccn23)=C1c1cn2c3c(cc(F)cc13)CN(C(=O)N1CCCCC1)CC2
Assay: log2 fold change, soluble protein after heating vs DMSO (PISA); higher = thermal stabilisation; K562 cells, 10 uM, 30 min; active = over 0.2 and 3.5 SD of the protein, either way, in both replicates (recomputed)
How it was run: (§1)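 Soluble protein was quantified by TMTpro 16plex LC-MS/MS after channel sums were equalised. It was obtained as the supernatant after 21,000xg for 90 min from pooled aliquots of K562 cells (2×10^6 cells/mL, 10 μM compound, 30 min) heated for 3 min across 48°C-58°C and extracted in PBS with 0.5% NP-40 at 4°C. Thermal stability values are relative to control samples and come from duplicates. They are given as log2 fold changes.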

UniProt Q02252, sequence (Q02252 whole entry, looked up): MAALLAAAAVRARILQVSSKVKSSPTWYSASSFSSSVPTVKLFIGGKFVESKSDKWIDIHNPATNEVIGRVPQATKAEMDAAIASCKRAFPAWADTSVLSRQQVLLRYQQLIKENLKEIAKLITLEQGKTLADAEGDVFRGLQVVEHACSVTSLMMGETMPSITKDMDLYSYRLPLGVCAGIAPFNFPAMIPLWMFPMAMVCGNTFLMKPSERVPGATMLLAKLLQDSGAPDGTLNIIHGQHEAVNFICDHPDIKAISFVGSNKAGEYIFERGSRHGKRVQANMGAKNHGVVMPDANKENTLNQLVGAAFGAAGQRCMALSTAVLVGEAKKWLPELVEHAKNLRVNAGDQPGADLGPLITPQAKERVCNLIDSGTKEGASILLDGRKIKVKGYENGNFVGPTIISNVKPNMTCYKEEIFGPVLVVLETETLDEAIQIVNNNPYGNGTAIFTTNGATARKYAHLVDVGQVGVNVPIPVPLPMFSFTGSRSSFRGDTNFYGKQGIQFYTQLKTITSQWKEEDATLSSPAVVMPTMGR
UniProt Q99798, sequence (Q99798 whole entry, looked up): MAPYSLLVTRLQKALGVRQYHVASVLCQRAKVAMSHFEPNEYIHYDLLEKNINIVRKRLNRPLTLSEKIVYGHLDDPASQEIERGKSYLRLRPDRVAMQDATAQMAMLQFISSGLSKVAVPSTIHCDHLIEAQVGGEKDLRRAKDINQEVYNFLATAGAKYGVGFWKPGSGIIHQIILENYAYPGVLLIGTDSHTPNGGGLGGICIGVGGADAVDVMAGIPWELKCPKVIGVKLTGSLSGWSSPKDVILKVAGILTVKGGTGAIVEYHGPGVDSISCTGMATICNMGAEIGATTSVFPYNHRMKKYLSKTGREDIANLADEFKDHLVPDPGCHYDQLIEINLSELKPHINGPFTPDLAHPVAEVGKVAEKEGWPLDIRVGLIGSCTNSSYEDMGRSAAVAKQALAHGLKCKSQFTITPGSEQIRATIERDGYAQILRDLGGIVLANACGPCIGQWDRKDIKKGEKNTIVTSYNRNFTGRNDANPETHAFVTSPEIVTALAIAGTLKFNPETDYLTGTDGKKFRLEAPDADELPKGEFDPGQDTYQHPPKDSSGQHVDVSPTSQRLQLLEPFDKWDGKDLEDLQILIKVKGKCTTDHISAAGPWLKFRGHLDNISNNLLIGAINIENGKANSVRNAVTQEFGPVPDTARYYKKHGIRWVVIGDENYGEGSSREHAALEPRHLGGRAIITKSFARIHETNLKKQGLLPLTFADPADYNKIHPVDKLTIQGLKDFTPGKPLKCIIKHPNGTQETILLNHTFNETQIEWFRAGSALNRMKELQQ
UniProt Q6P6C2, sequence (Q6P6C2 whole entry, looked up): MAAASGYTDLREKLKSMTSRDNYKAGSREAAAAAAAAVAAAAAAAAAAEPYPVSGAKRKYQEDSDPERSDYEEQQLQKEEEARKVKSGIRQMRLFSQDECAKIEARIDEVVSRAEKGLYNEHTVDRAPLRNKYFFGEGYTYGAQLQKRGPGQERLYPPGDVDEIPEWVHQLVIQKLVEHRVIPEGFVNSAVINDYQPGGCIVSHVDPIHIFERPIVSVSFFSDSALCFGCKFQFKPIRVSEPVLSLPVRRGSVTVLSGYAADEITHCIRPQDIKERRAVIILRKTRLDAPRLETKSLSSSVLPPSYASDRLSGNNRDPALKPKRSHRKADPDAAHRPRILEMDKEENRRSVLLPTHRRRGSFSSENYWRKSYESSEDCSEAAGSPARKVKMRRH
UniProt Q8TDN6, sequence (Q8TDN6 whole entry, looked up): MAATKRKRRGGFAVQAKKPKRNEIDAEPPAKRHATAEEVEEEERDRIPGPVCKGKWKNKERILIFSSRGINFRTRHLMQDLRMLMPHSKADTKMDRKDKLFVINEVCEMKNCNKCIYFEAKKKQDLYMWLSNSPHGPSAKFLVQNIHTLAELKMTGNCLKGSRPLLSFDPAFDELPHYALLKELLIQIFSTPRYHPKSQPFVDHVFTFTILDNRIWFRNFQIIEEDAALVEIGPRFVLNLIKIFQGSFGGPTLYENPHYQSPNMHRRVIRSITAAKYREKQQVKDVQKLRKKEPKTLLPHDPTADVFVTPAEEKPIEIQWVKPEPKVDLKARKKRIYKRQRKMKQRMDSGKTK
UniProt P31751, sequence (P31751 whole entry, looked up): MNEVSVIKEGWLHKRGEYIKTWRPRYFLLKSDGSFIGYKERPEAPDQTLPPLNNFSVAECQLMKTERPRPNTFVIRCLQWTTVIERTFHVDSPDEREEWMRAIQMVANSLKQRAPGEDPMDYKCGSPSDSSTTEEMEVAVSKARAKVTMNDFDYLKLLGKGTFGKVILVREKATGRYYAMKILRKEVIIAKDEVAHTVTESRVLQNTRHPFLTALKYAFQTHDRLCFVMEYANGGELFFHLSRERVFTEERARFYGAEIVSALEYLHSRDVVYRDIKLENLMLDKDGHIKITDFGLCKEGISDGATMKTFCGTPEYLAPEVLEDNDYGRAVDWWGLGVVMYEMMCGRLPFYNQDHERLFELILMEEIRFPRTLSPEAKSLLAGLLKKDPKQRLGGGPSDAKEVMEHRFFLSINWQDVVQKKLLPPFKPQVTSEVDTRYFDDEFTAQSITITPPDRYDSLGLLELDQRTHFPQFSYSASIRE
UniProt P49189, sequence (P49189 whole entry, looked up): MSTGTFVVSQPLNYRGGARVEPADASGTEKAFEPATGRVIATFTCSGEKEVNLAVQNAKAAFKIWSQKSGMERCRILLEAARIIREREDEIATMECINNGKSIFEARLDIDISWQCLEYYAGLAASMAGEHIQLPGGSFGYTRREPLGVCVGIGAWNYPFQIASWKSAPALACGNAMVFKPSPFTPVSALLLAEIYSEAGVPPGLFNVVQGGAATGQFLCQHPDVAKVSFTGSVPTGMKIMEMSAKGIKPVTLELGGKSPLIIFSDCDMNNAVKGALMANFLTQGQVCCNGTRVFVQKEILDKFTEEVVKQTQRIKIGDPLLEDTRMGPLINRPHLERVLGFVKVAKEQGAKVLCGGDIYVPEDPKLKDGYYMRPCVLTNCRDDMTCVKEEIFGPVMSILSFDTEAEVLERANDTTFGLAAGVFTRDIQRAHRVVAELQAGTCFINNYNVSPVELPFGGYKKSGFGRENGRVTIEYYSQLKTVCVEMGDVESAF
UniProt P49748, sequence (P49748 whole entry, looked up): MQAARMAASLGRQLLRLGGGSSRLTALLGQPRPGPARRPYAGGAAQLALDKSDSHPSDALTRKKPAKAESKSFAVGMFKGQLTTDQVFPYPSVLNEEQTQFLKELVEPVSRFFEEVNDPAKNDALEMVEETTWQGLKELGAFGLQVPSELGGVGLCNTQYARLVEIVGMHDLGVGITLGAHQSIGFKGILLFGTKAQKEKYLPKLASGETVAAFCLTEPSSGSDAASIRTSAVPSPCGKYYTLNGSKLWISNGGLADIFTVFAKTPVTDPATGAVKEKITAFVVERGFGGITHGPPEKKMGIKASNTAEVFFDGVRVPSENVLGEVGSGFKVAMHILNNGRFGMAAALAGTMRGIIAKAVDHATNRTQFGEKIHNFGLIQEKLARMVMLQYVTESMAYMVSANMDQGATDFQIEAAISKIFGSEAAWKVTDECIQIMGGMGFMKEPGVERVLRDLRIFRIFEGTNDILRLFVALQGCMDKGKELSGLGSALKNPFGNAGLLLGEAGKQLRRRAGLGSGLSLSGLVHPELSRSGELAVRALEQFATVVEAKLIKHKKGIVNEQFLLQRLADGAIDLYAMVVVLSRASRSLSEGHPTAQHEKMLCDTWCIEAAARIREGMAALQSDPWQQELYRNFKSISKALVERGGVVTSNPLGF
UniProt Q9P287, sequence (Q9P287 whole entry, looked up): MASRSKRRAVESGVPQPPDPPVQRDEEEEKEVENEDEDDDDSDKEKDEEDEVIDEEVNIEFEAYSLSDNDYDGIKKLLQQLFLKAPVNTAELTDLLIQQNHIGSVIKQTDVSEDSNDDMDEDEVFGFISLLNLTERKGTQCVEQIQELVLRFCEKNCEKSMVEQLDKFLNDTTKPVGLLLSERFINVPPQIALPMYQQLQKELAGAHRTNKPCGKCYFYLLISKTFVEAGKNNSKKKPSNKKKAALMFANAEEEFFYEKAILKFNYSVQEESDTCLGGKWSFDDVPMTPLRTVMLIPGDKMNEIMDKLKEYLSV
UniProt Q9H8Y5, sequence (Q9H8Y5 whole entry, looked up): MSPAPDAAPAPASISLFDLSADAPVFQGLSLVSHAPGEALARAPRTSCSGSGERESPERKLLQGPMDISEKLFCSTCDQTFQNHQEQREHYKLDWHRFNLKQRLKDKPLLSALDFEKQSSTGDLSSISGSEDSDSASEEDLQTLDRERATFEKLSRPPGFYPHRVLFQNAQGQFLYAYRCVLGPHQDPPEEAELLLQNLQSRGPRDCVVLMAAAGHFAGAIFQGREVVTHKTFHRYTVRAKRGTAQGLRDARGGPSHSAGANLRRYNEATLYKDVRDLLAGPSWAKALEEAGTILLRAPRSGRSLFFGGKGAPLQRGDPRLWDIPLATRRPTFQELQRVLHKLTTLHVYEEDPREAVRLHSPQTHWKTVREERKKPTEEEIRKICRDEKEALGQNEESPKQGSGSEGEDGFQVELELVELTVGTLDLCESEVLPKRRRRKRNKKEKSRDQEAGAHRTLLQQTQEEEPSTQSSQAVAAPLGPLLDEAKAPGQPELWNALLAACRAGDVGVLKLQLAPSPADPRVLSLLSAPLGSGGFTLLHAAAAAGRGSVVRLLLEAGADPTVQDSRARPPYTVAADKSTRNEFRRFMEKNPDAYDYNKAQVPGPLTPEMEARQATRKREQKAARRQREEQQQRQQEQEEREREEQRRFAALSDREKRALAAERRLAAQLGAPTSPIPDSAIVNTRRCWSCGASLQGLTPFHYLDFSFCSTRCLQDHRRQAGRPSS
UniProt Q9Y2Y0, sequence (Q9Y2Y0 whole entry, looked up): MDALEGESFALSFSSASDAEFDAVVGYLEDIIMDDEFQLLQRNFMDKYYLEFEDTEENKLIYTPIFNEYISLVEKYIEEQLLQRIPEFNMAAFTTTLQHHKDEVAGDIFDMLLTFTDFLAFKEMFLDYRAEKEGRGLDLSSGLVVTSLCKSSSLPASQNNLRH
UniProt P56385, sequence (P56385 whole entry, looked up): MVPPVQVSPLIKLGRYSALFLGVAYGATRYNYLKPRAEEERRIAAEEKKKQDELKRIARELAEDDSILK

log2 fold change, active:
AP2S1 (UniProt P53680) -0.314

log2 fold change, inactive:
BZW2 (UniProt Q9Y6E2) -0.044, ALDH6A1 (UniProt Q02252) -0.072, ATAD3B (UniProt Q5T9A4) 0.248, ASNS (UniProt P08243) -0.021, ALG11 (UniProt Q2TAA5) -0.002, AGPAT5 (UniProt Q9NUQ2) -0.076, ALDH9A1 isoform 3 (UniProt P49189) -0.033, ARL2BP (UniProt Q9Y2Y0) 0.108, ASH2L (UniProt Q9UBL3) -0.064, ACO2 (UniProt Q99798) -0.058, APOB (UniProt P04114) 0.001, AMFR (UniProt Q9UKV5) -0.032, AKT2 (UniProt P31751) -0.017, BCAP29 isoform 2 (UniProt Q9UHQ4) -0.043, ADD3 (UniProt Q9UEY8) -0.037, ATP6V0A1 isoform 3 (UniProt Q93050) 0.019, BCCIP isoform 2 (UniProt Q9P287) -0.029, BRD4 (UniProt O60885) -0.129, ATL2 (UniProt Q8NHH9) -0.025, BRIX1 (UniProt Q8TDN6) 0.401, ACBD6 (UniProt Q9BR61) 0.022, ABCB6 (UniProt Q9NP58) -0.047, ATG4B isoform 2 (UniProt Q9Y4P1) -0.093, ALDH18A1 (UniProt P54886) -0.329, AGPAT3 isoform 3 (UniProt Q9NRZ7) -0.079, ANKZF1 (UniProt Q9H8Y5) 0.215, AK6 (UniProt Q9Y3D8) -0.051, ACADVL isoform 3 (UniProt P49748) -0.014, ATP5ME (UniProt P56385) -0.037, B4GALT1 (UniProt P15291) -0.039, ALKBH5 (UniProt Q6P6C2) 0.076, ATP12A isoform 2 (UniProt P54707) -0.032, ABHD16A (UniProt O95870) 0.005, BAP1 (UniProt Q92560) 0.076, ARMC8 (UniProt Q8IUR7) 0.026

Compound: c1cc(OCCN2CCCCC2)cc(-c2n[nH]c3ccc(-c4nnc[nH]4)cc23)c1
Assay: as above
How it was run: as §1

log2 fold change, inactive:
BZW2 (UniProt Q9Y6E2) -0.069, ALDH6A1 (UniProt Q02252) -0.043, ATAD3B (UniProt Q5T9A4) -0.104, ASNS (UniProt P08243) -0.026, ALG11 (UniProt Q2TAA5) -0.08, AGPAT5 (UniProt Q9NUQ2) -0.027, ALDH9A1 isoform 3 (UniProt P49189) 0.015, ARL2BP (UniProt Q9Y2Y0) 0.046, ASH2L (UniProt Q9UBL3) -0.05, ACO2 (UniProt Q99798) -0.042, APOB (UniProt P04114) 0.056, AMFR (UniProt Q9UKV5) 0.021, AKT2 (UniProt P31751) -0.013, BCAP29 isoform 2 (UniProt Q9UHQ4) -0.036, ADD3 (UniProt Q9UEY8) -0.024, ATP6V0A1 isoform 3 (UniProt Q93050) -0.112, BCCIP isoform 2 (UniProt Q9P287) -0.031, BRD4 (UniProt O60885) 0.028, ATL2 (UniProt Q8NHH9) -0.058, BRIX1 (UniProt Q8TDN6) -0.437, ACBD6 (UniProt Q9BR61) 0.271, ABCB6 (UniProt Q9NP58) -0.021, ATG4B isoform 2 (UniProt Q9Y4P1) -0.023, ALDH18A1 (UniProt P54886) -0.372, AGPAT3 isoform 3 (UniProt Q9NRZ7) -0.044, ANKZF1 (UniProt Q9H8Y5) -0.065, AK6 (UniProt Q9Y3D8) -0.009, AP2S1 (UniProt P53680) -0.217, ACADVL isoform 3 (UniProt P49748) -0.028, ATP5ME (UniProt P56385) -0.039, B4GALT1 (UniProt P15291) -0.027, ALKBH5 (UniProt Q6P6C2) 0.042, ATP12A isoform 2 (UniProt P54707) -0.037, ABHD16A (UniProt O95870) 0.008, BAP1 (UniProt Q92560) -0.142, ARMC8 (UniProt Q8IUR7) -0.028
